The structures appear in SMILES notation. About 3,100 (0.97%) of roughly 320,000 compounds were called active. What follows is part of a selection rich in actives, with near analogues and random picks from the rest. Values without a mark were called inactive.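 The calls were made as follows: active = mean replicate inhibition of at least 70% and a set share of replicates each scoring 70 or more; inconclusive = meets just one of the two criteria; inactive = fails both criteria.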

The assay deals with Scavenger receptor class B member 1 (Mus musculus) (UniProt Q61009). Kind of assay: mouse SR-BI DiI-HDL uptake blockers – ldlA[mSR-BI] cells, fluorescence, single point, primary screen (AID 488896).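 Also: 0% = median of neutral control wells and 100% = median of positive control wells.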 Conditions: ldlA[mSR-BI] CHO cells, 3 h, at 12.5 µM, hits give high values.
Sequence of Scavenger receptor class B member 1 (Mus musculus) (Q61009 whole entry, looked up): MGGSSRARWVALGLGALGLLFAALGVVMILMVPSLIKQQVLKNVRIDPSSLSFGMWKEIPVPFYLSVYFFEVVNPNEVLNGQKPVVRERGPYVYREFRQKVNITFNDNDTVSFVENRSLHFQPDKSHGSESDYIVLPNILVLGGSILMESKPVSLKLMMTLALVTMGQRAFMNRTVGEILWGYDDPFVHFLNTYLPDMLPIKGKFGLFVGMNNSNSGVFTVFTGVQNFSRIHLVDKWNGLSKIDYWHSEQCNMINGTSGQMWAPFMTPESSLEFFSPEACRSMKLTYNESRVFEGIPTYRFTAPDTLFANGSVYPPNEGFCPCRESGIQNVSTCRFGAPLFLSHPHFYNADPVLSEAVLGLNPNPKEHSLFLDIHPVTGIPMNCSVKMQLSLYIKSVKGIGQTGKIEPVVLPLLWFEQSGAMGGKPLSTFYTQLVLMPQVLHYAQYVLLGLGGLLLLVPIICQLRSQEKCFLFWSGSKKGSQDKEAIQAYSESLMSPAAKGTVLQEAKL
As for `O=C(CCCCCCCC(=O)N1CCCCC1)N1CCCCC1`, the inhibition is -7.35%.

As for `CCc1ccc(C(=O)C(C)OC(=O)CN2C(=O)NC3(CCCC3)C2=O)cc1` (stereo not drawn), the inhibition is -13.5%.

Regarding `CCn1c2ccccc2c2cc(NC(=O)COC(=O)c3ccccc3Br)ccc21`, the inhibition was -7.34%.

For the compound `CCCCC(=O)NC(c1ccc(OC)c(OC)c1)c1ccc2cccnc2c1O` (stereo not drawn), the inhibition was 3.38%.

In the case of `COc1cc(C(=O)N2CCN(S(=O)(=O)c3ccc(C(C)C)cc3)CC2)ccc1OCC(=O)N1CCOCC1`, the inhibition was -10.9%.

For the compound `CSCCC(NS(=O)(=O)c1ccc(C)cc1)C(=O)N(C)CC(=O)Nc1ccccc1Br` (stereo not drawn), the inhibition is 16.3%.

Consider `CCN1C[C@@H]2[C@@H]3C(=O)N(Cc4ccccc4)C(=O)[C@@H]3[C@](C)(C1=O)N2C(=O)c1ccc(C(C)(C)C)cc1`, for which the inhibition was -30.1%.

For the compound `COc1ccc(C(CNC(=O)c2cccc(S(=O)(=O)Nc3ccccc3Cl)c2)N2CCOCC2)cc1` (stereo not drawn), the inhibition is 79.7% (active).

Take `O=C(N/N=C/c1sc(N2CCCCC2)nc1-c1cccs1)c1cccnc1`: the inhibition was 76.7% (active).

Consider `Cc1nc(-c2ccc(Cl)cc2)sc1C(=O)NN`, for which the inhibition is 25.2%.

`Cc1ccc(S(=O)(=O)c2cc3c(=O)n4cccc(C)c4nc3n(CCc3ccccc3)c2=N)cc1C`: the inhibition is -25.8%.

Turning to `COc1cccc(/C=C2\Sc3ccc(C(=O)NCC4CCCO4)cc3N(C)C2=O)c1` (stereo not drawn), the inhibition is 76.6% (active).

Regarding `O=C(Nc1ccccc1)c1ccc2c(c1)OCCCO2`, the inhibition was -9.51%.

`CN=c1scc(-c2cc(OC)ccc2OC)n1/N=C/c1c(C)[nH]c2ccccc12`: the inhibition is 77.2% (active).

As for `O=C(O)c1ccc(OCC2CCCO2)cc1` (stereo not drawn), the inhibition was -17.3%.

For the compound `COc1cc(/C=C/C2=CC(C)(C)NC(=S)N2)cc(OC)c1OC`, the inhibition is 26.3%.

With `O=C(Nc1ccc(F)cc1)N1CCN(c2ccc(F)cc2)CC1`, the inhibition was -29.4%.

`O=C(NNC(=O)c1ccc2ccccc2c1)c1ccc(Cl)cc1`: the inhibition was -17.1%.

Regarding `CCCCN1C(=O)/C(=C2/C=CC=CN2C)SC1=S`, the inhibition was 8.97%.

On to `CCCCNCCS(=O)(=O)NCc1ccccc1`, for which the inhibition was -2.76%.

On to `COc1ccc(C(=O)NCCCN2CCOCC2)cc1Br`, for which the inhibition is -15.8%.

For `Cc1[nH]n(-c2ccccc2)c(=O)c1/C=N/NC(=O)c1ccoc1C`, the inhibition is 69.6%.

In the case of `COc1cccc(C(=O)NCCS(=O)(=O)NCC2CCCO2)c1` (stereo not drawn), the inhibition is -26.7%.

Consider `CCCCCCC(=O)Nc1nc(C)c(-c2csc(Nc3cccc(OC)c3)n2)s1`, for which the inhibition is 87.2% (active).

On to `COc1ccc(NC(=S)NCCN2CCC(C)CC2)cc1`, for which the inhibition is 1.02%.

On to `COc1ccc2c(c1)C(=O)CC(c1ccccc1)O2` (stereo not drawn), for which the inhibition is 17.3%.

On to `O=C(Cc1ccc([N+](=O)[O-])cc1)NCCc1ccc2c(c1)OCO2`, for which the inhibition is 30.8%.

`O=C(O)C(CCc1ccccn1)c1ccccc1` (stereo not drawn): the inhibition is 11.9%.

In the case of `C=CCNC(=O)/C(=C\c1cccc([N+](=O)[O-])c1)NC(=O)c1ccccc1`, the inhibition was -15%.

As for `COc1ccc(C)cc1Nc1nc(C)nc2c1oc1ccccc12`, the inhibition is -8.2%.

Take `O=C(Nc1ccc(N2CCOCC2)cc1)c1cccc(S(=O)(=O)N2CCOCC2)c1`: the inhibition is 65.7%.

Regarding `COCCN(C(=O)C(C)N1C(=O)c2ccccc2C1=O)c1c(N)n(CC(C)C)c(=O)[nH]c1=O` (stereo not drawn), the inhibition was -16.4%.

As to `O=C(Cc1ccc(Cl)cc1)c1ccccc1`, the inhibition was 1.95%.

Regarding `Nc1nc(-c2ccccc2)cc(-c2ccccc2)n1`, the inhibition is 9.59%.

As to `Cc1c(Cl)c([N+](=O)[O-])nn1CCCC(=O)Nc1cc(Cl)ccc1Cl`, the inhibition is -14.8%.

As to `Oc1[nH]c2ccccc2c1N=Nc1c(F)c(F)c(F)c(F)c1F`, the inhibition was 15.7%.

Consider `O=[N+]([O-])c1ccc(NS(=O)(=O)c2ccccc2)c(Cl)c1`, for which the inhibition is -84.4%.

Take `O=[N+]([O-])c1cc2ccccc2nc1-c1ccccc1`: the inhibition was -10.5%.

`CCOc1ccccc1NC(=O)Nc1cc(OC)ccc1OC`: the inhibition was 76.1% (active).

In the case of `COc1cccc(/C=C2/SC(=S)N(CC(=O)NC3C=CS(=O)(=O)C3)C2=O)c1` (stereo not drawn), the inhibition was 6.75%.

`O=C(N/N=C/c1ccc(OCC2COCCO2)cc1)c1ccc(Br)cc1` (stereo not drawn): the inhibition was 74.1% (active).

Take `COc1cc(OC)cc(-c2sc3ccc(OC)cc3c2-c2ccc3cc[nH]c3c2)c1`: the inhibition was 58.8%.

With `CN1CCOC1c1ccc(C2OCCN2C)cc1` (stereo not drawn), the inhibition was -6.99%.

`Cc1ccc(-c2csc(C(C#N)=C(O)CN3CCN(C(=O)c4ccco4)CC3)n2)cc1`: the inhibition was 4.1%.

As to `CC(C)(C)C(=O)Nc1ccc(C(=O)N/N=C/c2ccccc2OC(=O)c2ccc(Cl)cc2Cl)cc1`, the inhibition is 94.1% (active).

Regarding `CC(NC(=O)c1ccccc1)C(=O)OCC(=O)Nc1cccc(S(=O)(=O)N2CCCC2)c1` (stereo not drawn), the inhibition is -1.56%.

Consider `CCCCCC(=O)NC(=S)NNC(=O)c1ccc([N+](=O)[O-])cc1`, for which the inhibition is 11.5%.

For `COc1ccc(C(=O)Nc2ccc(N3CCC(C)CC3)cc2)cc1Br`, the inhibition is 94.5% (active).

Regarding `COc1ccc(-c2nc3c(s2)CCc2onc(-c4ccc(OC)cc4)c2-3)cc1`, the inhibition is 75.1% (active).

As for `CCc1nnc(NC(=O)c2cc(S(=O)(=O)N3CCN(CC)CC3)ccc2Cl)s1`, the inhibition is -25.4%.

In the case of `Cc1cccc(NC(=S)N2CCC(C(=O)c3ccc(F)cc3)CC2)c1`, the inhibition was 14.1%.

For the compound `Cc1ccc(OCC(=O)Nc2ccc(N3CCN(C(=O)c4ccco4)CC3)cc2)c(C)c1`, the inhibition is 78% (active).

`CN(O)C(=S)c1ccccc1`: the inhibition is -24.5%.

Take `COc1ccc(Nc2ccc3ccccc3c2)cc1`: the inhibition was 31.3%.

As to `Cc1ncc(CO)c(/C=N/NC(=O)c2cccc(S(=O)(=O)N3CCCC3)c2)c1O`, the inhibition was 84.8% (active).

For the compound `CCC(C)C1(C2CCCC2)NC(=O)NC1=O` (stereo not drawn), the inhibition was -1.25%.

On to `CC/C(=C(/c1ccccc1)c1ccc(OCC[N+](C)(C)C)cc1)c1ccccc1`, for which the inhibition was -44.1%.

Turning to `CCOC(=O)CCC(NC(=O)c1ccc(CNc2nc3cc(C(F)(F)F)ccc3nc2C(=O)OCC)cc1)C(=O)OCC` (stereo not drawn), the inhibition was 43.7%.

In the case of `CC(=O)c1cccc(-c2ccc(CN3C(CC(C)C)C(=O)N(Cc4cn(CC5CCCCC5)nn4)CCS3(=O)=O)cc2)c1` (stereo not drawn), the inhibition was 48.8%.

Consider `CN(C)/N=C/c1cc(Cl)cc([N+](=O)[O-])c1O`, for which the inhibition is -14.6%.

Take `CCOc1ccc(-c2nnn(CC(=O)N3CCN(c4ccc(F)cc4)CC3)n2)cc1OCC`: the inhibition was 48.2%.

Regarding `O=C(NN=C1CCC(=NNC(=O)c2cccnc2)CC1)c1cccnc1`, the inhibition is -14%.

Regarding `O=C(Nc1cccc(NC(=O)N2CCN(c3ccccc3)CC2)c1)N1CCN(c2ccccc2)CC1`, the inhibition is 86% (active).

For the compound `C/C(=N/NC(=O)c1ccc(NC(=O)c2ccc(F)cc2)cc1)c1ccccc1`, the inhibition was 88.8% (active).

With `CCC1CCCCN1C(=S)Nc1ccc(C(C)=O)cc1` (stereo not drawn), the inhibition is -13.3%.

Turning to `CC(C)(C)C(=O)Nc1cccc(-c2ccc[nH]2)n1`, the inhibition was -5.41%.

Regarding `O=C(CC(=O)c1cccnc1)c1ccccc1`, the inhibition is 1.21%.

Consider `COc1ccc(S(=O)(=O)N2CCc3ccccc32)cc1C(=O)Nc1cc(S(C)(=O)=O)ccc1Cl`, for which the inhibition is 27.5%.

Turning to `CC1C(C)N(C(=O)CCl)c2ccccc2N1C(=O)CCl` (stereo not drawn), the inhibition is -12%.

Consider `CC(C)CN(C(=O)COC(=O)c1ccc(Cl)c(N)c1)c1c(N)n(Cc2ccccc2)c(=O)[nH]c1=O`, for which the inhibition is 21.7%.

In the case of `Cc1cc(C(=O)NNC(=O)c2ccccc2O)c(C)o1`, the inhibition is 13.4%.

For the compound `CCOC(=O)COc1ccc([N+](=O)[O-])cc1`, the inhibition was -24.5%.

On to `Cc1ccc(C)c(OCC(=O)N2CCN(C(=O)c3ccco3)CC2)c1`, for which the inhibition was -10.6%.

Turning to `CC/C(=C\c1ccc(Cl)cc1)c1ccncc1`, the inhibition was 29.1%.

Consider `COc1ccc(NC(=O)C2=NNC(=O)CC2)cc1S(=O)(=O)N1CCCCC1`, for which the inhibition is 12.9%.

As to `CCOc1cc(NC(=S)NCCCOC)c(OCC)cc1NC(=O)c1ccco1`, the inhibition was 28.5%.

Turning to `O=C1/C(=C\c2ccc(O)cc2)CCC1CNc1ccc(Cl)cc1` (stereo not drawn), the inhibition was 18.3%.

For the compound `COc1ccc(-n2c(SCC(=O)NCc3ccco3)nnc2-c2c[nH]c3ccccc23)cc1`, the inhibition is 71.4% (active).

Take `COc1ccc(CNCCCn2cnc3c(OCc4ccccc4)ncnc32)cc1`: the inhibition is -7.17%.

Take `COc1ccc(Br)cc1/C=N/NC(=O)c1cccc(S(=O)(=O)N2CCOCC2)c1`: the inhibition is 81.8% (active).

Regarding `COc1ccc(NC(=O)c2cccc(NC(=O)c3ccco3)c2)c(OC)c1`, the inhibition was 75.7% (active).

For `O=C(Nc1ccc(NC(=O)c2ccc3c(c2)OCO3)cc1)c1cccc(Cl)c1`, the inhibition is -14.8%.

Take `CC1=NN(C(=O)c2ccc(Br)cc2)C(O)(c2ccccc2)C1` (stereo not drawn): the inhibition was 88.2% (active).

Turning to `CN(C)C(CNC(=O)c1cc2ccccc2o1)c1ccccc1` (stereo not drawn), the inhibition is 6.69%.

As for `O=C(O)c1ccc(Cn2cnc3c(=S)nc[nH]c32)cc1`, the inhibition is -20.4%.

As to `COc1ccc(CCC(=O)Nc2ccc(Cl)c(S(=O)(=O)N3CCOCC3)c2)cc1OC`, the inhibition is 60.3%.

With `COc1cccc(C(=O)Nc2cc3c(cc2Br)OCCCO3)c1`, the inhibition was 83.6% (active).

With `COc1ccc(-n2c(SCC(=O)NCc3cccs3)nnc2-c2ccoc2C)cc1`, the inhibition was -3.66%.

`COc1cc(/C=C/c2ccc(/C=C/c3cc(OC)c(OC)c(OC)c3)cc2)cc(OC)c1OC`: the inhibition was 51.2%.

As for `CCC(=O)Nc1sc(C(=O)Nc2ccccc2)c(C)c1C(=O)OC`, the inhibition is 68.4%.

For `O=C(N/N=C/c1cc([N+](=O)[O-])ccc1O)/C(=C\c1cccs1)NC(=O)c1ccccc1`, the inhibition was 113% (active).

On to `O=C(Nc1ccccc1C(=O)O)c1cc(S(=O)(=O)N2CCCCC2)cs1`, for which the inhibition is -2.98%.

In the case of `COc1ccc(-c2nc3n(c2Br)CCC3)cc1`, the inhibition is 4.81%.

As usually defined, the inhibition is the drop in the measured response relative to a control, in per cent.

Source of the values: PubChem BioAssay AID488896 (Broad Institute, 2010).
